The values that follow come from PubChem BioAssay AID624331 (National Center for Advancing Translational Sciences (NCATS), 2012).

Molecules are shown by their SMILES. Results filed as inconclusive are left out. Where a call stands in place of a potency, no number is given. The source made the active and inactive calls. The call rests on the fitted dose curve; in most records, active means well fitted activation curve with a large enough effect; inconclusive means small, poorly fitted or top-dose-only effect; inactive means no such curve, though single readings can be large or run the other way.
Potency means the concentration at half of the fitted maximal effect.

The assay is described as follows: qHTS assay for re-activators of p53 using a Luc reporter: Hit Validation with no p53 Expressed. As to conditions: p53-null cells, luciferase reporter counter-screen; series mostly up to 46.1 µM. Put shortly: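 Without p53 expression, cells (1000/well, Opti-MEM + 10% FBS) were exposed 24 h at 37 deg C to compounds in a 1:5 series from 10 mM stock (top 46.1 µM in well). Luminescent signal read 10 min after Amplite addition; actives flag unspecific activation.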
As to `Clc1ccc(OCc2nc(-c3ccccn3)n[nH]2)cc1`, the Potency result was “inactive”.

With `Clc1cccc(Cl)c1CSc1nnc2ccccn12`, the Potency result was “inactive”.

For `OC1(C2(O)CC(c3ccccc3)ON2)CCCCC1` (stereo not given), the Potency result was “inactive”.

For `NNc1nc(-c2ccccc2)nc2sc3c(c12)CCCC3`, the Potency entry is “inactive”.

Consider `O=C(NNC(=O)c1cccnc1SCc1cccc([N+](=O)[O-])c1)c1ccccn1`, for which the Potency entry is “inactive”.

Regarding `C/C(=N\NC(=S)NC1CCCCC1)c1ccccc1`, the Potency result was “inactive”.

In the case of `Cc1cc(C(=O)COC(=O)c2ccc(O)cc2)c(C)n1CC(F)(F)F`, the Potency is 20.6 µM (active).

Consider `CCN(CC)c1ccc(NC(=O)CN2CCN(CC(=O)Nc3ccccc3F)CC2)cc1`, for which the Potency result was “inactive”.

On to `N#C/C(=C/c1ccccc1[N+](=O)[O-])c1nc(C2CC2)cs1`, for which the Potency entry was “inactive”.

Take `CCN(CC)c1ccc2cc(-c3nc4ccccc4n3C)c(=O)oc2c1`: the Potency result was “inactive”.

Take `CN1CC(C(=O)Nc2ccc(F)c(Cl)c2)CC1=O` (stereo not given): the Potency result was “inactive”.

For the compound `Cc1cc(NC(=O)c2cccc(COc3ccc(Br)cc3)c2)no1`, the Potency entry is “inactive”.

Take `CCc1nnc(NC(=O)CCC(=O)Nc2ccccc2)s1`: the Potency entry is “inactive”.

As for `Cc1ccc2nc(-c3ccc(NC(=O)COC(=O)c4cncc(Br)c4)cc3)sc2c1`, the Potency entry is “inactive”.

As to `CCOC(=O)CC(=O)Nc1ccc(C(=O)OCC)cc1`, the Potency entry was “inactive”.

For `COc1cccc(/C=N/NC(=O)CCc2n[nH]c(=O)[nH]c2=O)c1O`, the Potency entry was “inactive”.

On to `Cc1ccc(CSc2nc3ccncc3[nH]2)cc1`, for which the Potency result is “inactive”.

On to `Cc1cc(Br)c(S(=O)(=O)NCCN2CCOCC2)cc1C`, for which the Potency entry was “inactive”.

Consider `Cc1nn(-c2ccccc2)c(N)c1Sc1ccc([N+](=O)[O-])cc1`, for which the Potency entry was “inactive”.

As to `CN(C)c1ccc(N=Cc2nc(-c3ccccc3)oc2OC(=O)c2cccc(Cl)c2)cc1`, the Potency result was “inactive”.
